{
  "source": "PubChem BioAssay (EPA / NIEHS)",
  "target": "bovine Gamma-Aminobutyric Acid Type A Receptor BDZ, alpha 5 site (GABARa5), GABRA5 (gene 523515) (UniProt Q08E50)",
  "sequence (Q08E50 whole entry, looked up)": "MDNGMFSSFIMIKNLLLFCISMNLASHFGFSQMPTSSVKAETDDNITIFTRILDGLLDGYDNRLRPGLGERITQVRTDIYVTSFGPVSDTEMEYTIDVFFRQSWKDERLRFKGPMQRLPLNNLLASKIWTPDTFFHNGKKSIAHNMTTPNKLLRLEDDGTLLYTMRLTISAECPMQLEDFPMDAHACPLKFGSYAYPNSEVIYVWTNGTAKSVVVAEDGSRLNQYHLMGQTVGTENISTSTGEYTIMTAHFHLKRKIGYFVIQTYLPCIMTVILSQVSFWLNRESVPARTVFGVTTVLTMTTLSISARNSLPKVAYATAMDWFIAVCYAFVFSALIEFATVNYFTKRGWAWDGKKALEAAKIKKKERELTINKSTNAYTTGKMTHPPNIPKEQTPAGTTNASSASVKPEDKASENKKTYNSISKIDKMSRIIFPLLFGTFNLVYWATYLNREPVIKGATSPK",
  "assay": "NVS_LGIC_bGABARa5: NovaScreen (NVS) Ligand-Gated Ion Channel Assay for bovine Gamma-Aminobutyric Acid Type A Receptor BDZ, alpha 5 site (GABARa5) (AID 2283323)",
  "outline": "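Radioligand competitive displacement binding on bovine hippocampal membranes, read 1 hr after dosing by filter-based scintillation counting. Primary screen at 25 uM in duplicate; actives (e.g. ≥30% inhibition) then run in concentration-response up to 50 uM.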",
  "note": "Inconclusive results are not listed. Calls of active or inactive are those of the source. The calls were made as follows: active = hit-call score of the fitted dose curve at least 0.9, where 1 is the maximum; inconclusive = response in the unintended direction; inactive = score below 0.9.",
  "data": [
    {"smiles": "CNCc1ccc(NC(=O)c2c[nH]c3c2C(=O)CCC3)cc1", "values": [
      {"measurement": "outcome", "result": "inactive"}
    ]}
  ]
}
